Data: PubChem BioAssay (NCI)
The panel holds about 83,000 compounds, 20% with a hit somewhere; the sample as a whole holds those more often.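 Testing used 96-well plates and a 48-hour single-concentration exposure. Example: -40 means 40% of the starting cells died.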 Unmarked numbers belong to inactive results. Active and inactive are the calls of the source. How the source made its calls: active means growth percent below 10; inactive means the rest.

What was measured:
Assay in all cases: NCI-60 one-dose screen, 48 h (100 = growth as untreated, 0 = no growth, -100 = all killed)
Conditions in all cases: 10 µM unless noted
NCI-H23 lung = tested on: NCI-H23 lung
NCI-H226 lung = tested on: NCI-H226 lung
NCI-H322M lung = tested on: NCI-H322M lung
HOP-62 NSCLC = tested on: HOP-62 NSCLC
NCI-H460 lung = tested on: NCI-H460 lung
HOP-92 NSCLC = tested on: HOP-92 NSCLC
NCI-H522 lung = tested on: NCI-H522 lung
A549/ATCC NSCLC = tested on: A549/ATCC NSCLC
786-0 renal = tested on: 786-0 renal
COLO 205 colon = tested on: COLO 205 colon

Compound	growth (NCI-H23 lung)	growth (NCI-H226 lung)	growth (NCI-H322M lung)	growth (HOP-62 NSCLC)	growth (NCI-H460 lung)	growth (HOP-92 NSCLC)	growth (NCI-H522 lung)	growth (A549/ATCC NSCLC)	growth (786-0 renal)	growth (COLO 205 colon)
N#Cc1cc(-c2nc3ccccc3s2)c(=O)n(NS(=O)(=O)c2ccc(Cl)cc2)c1N	94.9%	80.8%	102%	89.6%	105%	98.6%	96.3%	117%	105%	122%
C=C(C)[C@@H]1CC[C@]2(C=O)CC[C@]3(C)[C@H](CC[C@@H]4[C@@]5(C)CCCNC(C)(C)[C@@H]5CC[C@]43C)[C@@H]12	78.7%	91.7%	91.5%	94.5%	16.7%	54.5%	84.1%	62.2%	80.9%	-78.8% (active)
O=c1[nH]c(=O)[nH]c(=S)[nH]1	98.5%	97.9%	95.6%	102%	105%	101%	94.6%	99.7%	102%	103%
CCCCOc1ccc(/C=N/Nc2cc(C)nc3ccc(Cl)cc23)cc1	60%	88.9%	51.6%	27.1%	-62.8% (active)	68.7%	-25.4% (active)	10.1%	-80.9% (active)	-66.6% (active)
Nc1cc(N)c2cccnc2c1O	35.5%	89.8%	78%	69.5%	15.2%	72.3%	67.2%	63%	89.8%	102%
c1ccc(-c2nn(-c3ccccc3)[n+](-c3cccc4ccccc34)n2)cc1	1.91% (active)	26.9%	42.2%	41.7%	1.82% (active)	-13.2% (active)	-8.34% (active)	23.4%	42.5%	3.41% (active)
Clc1cc(Cl)cc(N2N=C(c3cccc(Nc4ccncc4)c3)CC2c2ccc(Br)cc2)c1 (stereo not given)	64.4%	85.7%	73.1%	33.7%	-81.8% (active)	65.8%	69.7%	19.1%	105%	-40.5% (active)
O=C1/C(=C/c2ccc(O)cc2)COc2ccc(-c3ccccc3)cc21	95.9%	102%	94.1%	80.1%	66%	84.5%	84.2%	90.4%	21.4%	90.7%
O=C(Nc1ccc2cc3ccc(NC(=O)N4CCCCCC4)cc3nc2c1)N1CCCCCC1	-39% (active)	-58.5% (active)	31.4%	-47.4% (active)	-55.6% (active)	-77.8% (active)	-70.4% (active)	-11.3% (active)	-57.9% (active)	-48.8% (active)
OC(c1ccccc1)c1ccccn1 (stereo not given)	107%	97.8%	102%	104%	107%	94.4%	84.6%	77.1%	97.2%	108%
NC(=S)N/N=C(/c1ccccc1)c1ccccc1N	94.9%	82.2%	91.8%	98.5%	102%	102%	88.9%	87.3%	101%	108%
CCCCCCCCOc1ccc(/C=N/Nc2cc(C)nc3ccc(Cl)cc23)cc1	65.2%	87.2%	42.2%	-46.5% (active)	-63.4% (active)	67.3%	-56.7% (active)	-37.3% (active)	-94% (active)	-36.2% (active)
CCCCCCCC(=O)Nc1nc2[nH]c(CN3CCN(Cc4cccc(I)c4)CC3)c(CN3CCN(Cc4cccc(I)c4)CC3)c2c(=O)[nH]1	-24.5% (active)	66.4%	-60% (active)	-88.6% (active)	-75% (active)	-67.3% (active)	-58.8% (active)	-81.6% (active)	-98% (active)	-81.2% (active)
COc1cc(-c2nc3occn3c2-c2ccnc(NCCNS(=O)(=O)c3ccc(Cl)cc3)n2)ccc1F	92.2%	73.2%	91.6%	93.3%	88.8%	78.5%	66.4%	82%	84.9%	86.5%
COc1cc(/C=N/NC(=O)c2ccccc2Nc2cccc(C(F)(F)F)c2)ccc1O	91.5%	88.3%	103%	93.4%	100%	67.6%	81.9%	100%	75.7%	106%
Cn1c(COC(=O)NCCN2CCOCC2)nc2c(N3CCOCC3)nc(-c3ccccc3)nc21	-48.2% (active)	-65% (active)	69%	23.2%	1.27% (active)	-62.8% (active)	-44.6% (active)	30.7%	-83.9% (active)	-45.7% (active)
c1cnc2nc3c(cc2c1)oc1ccccc13	95.9%	93.2%	99.9%	108%	95.2%	90.3%	89.1%	87.3%	89.4%	109%
CN1CCN(c2ccc(NC3=C(Cl)C(=O)c4ncccc4C3=O)cc2C#N)CC1	51%	94%	103%	103%	94.8%	-61.4% (active)	-56.9% (active)	110%	85.5%	57.6%
CC(C)(C)OC(=O)N1C/C(=C\c2ccoc2)C(=O)/C(=C/c2ccoc2)C1	99.1%	98.3%	87.7%	93.9%	107%	100%	78.8%	102%	93.8%	109%
O=C(Nc1nc(-c2ccc(Br)cc2)cs1)c1cc(-c2ccc(Br)cc2)nc2ccc(Cl)cc12	69.7%	76.3%	89.9%	80.1%	88.3%	71.7%	76.9%	84.8%	94.3%	84.5%
CC(O)(CO)c1ccccc1 (stereo not given)	96%	99.6%	102%	96.9%	105%	94.2%	105%	99.2%	99%	103%
COc1ccc(C(=O)c2cc3c(N)c(C(=O)Nc4cccc(OC)c4)sc3nc2C)cc1	33.8%	68%	58.7%	41.5%	7.07% (active)	85.3%	-16% (active)	25.3%	50.7%	-3.22% (active)
O=S(=O)(O)c1cc(O)c2c(N=Nc3ccc(Nc4ccccc4)c4c(S(=O)(=O)O)cccc34)cc(S(=O)(=O)O)cc2c1	100%	101%	120%	100%	105%	101%	93.5%	101%	102%	97.9%
Nc1ccccc1NC(=O)c1ccc(CN2CCC/C(=C\c3cccc(Cl)c3)C2=O)cc1	21.1%	40%	40.8%	19%	7.66% (active)	44.1%	-32% (active)	33%	14.2%	-51.8% (active)
COc1cc(COC(=O)CCCCC[P+](c2ccccc2)(c2ccccc2)c2ccccc2)c(OC)c2c1OCO2	51.9%	67.6%	84.1%	79.2%	64.5%	20.1%	50.2%	81.2%	91.9%	71.4%
O=C(Nc1cccc(C2=NCCN2)c1)c1ccc(OCCCOc2ccc(C(=O)Nc3cccc(C4=NCCN4)c3)cc2)cc1	1.27% (active)	52.8%	-0.261% (active)	57.4%	6.54% (active)	18.8%	-18.6% (active)	-55.3% (active)	58.1%	-18.7% (active)
COc1cccc2cc(-c3cc4ccccc4[nH]3)/c(=N/C(=S)Nc3ccc(C)cc3)oc12	67.9%	55.1%	80.1%	22%	51.1%	-6.31% (active)	84.8%	79.9%	59%	99.4%
